Sampled rows, rich in hits. Any-hit rate of the full collection: about 7.4%.
ELG1 genotox: qHTS screen for small molecules that induce genotoxicity in human embryonic kidney (HEK293T) cells expressing luciferase-tagged ELG1. HEK293T ELG1-luciferase reporter, luminescence, 16 h. Potency, µM (top dose mostly 46 µM), for the others: at the highest dose activity change, positive = activation, hits mostly activators. 1.3% of 330,000 active; also: % of control where 0% means no effect; nearly all actives have a fitted effect of over 60% in size
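16 hr compound incubation (37 °C, 5% CO2) of HEK293T cells carrying luciferase-tagged ELG1; luciferase then measured by ONE-Glo luminescence after 30 min at RT.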
NPC1 promoter act: qHTS Assay for NPC1 Promoter Activators; Huh7 NPC1 promoter luciferase reporter, 24 h; Potency, µM (series often up to 9.22 µM), for the others: at the highest dose activation, hits mostly activators; 2.4% of 320,000 active; AID 485313, 2010; also: % of control where 0% means no effect; nearly all actives have a fitted effect of over 60% in size
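Stably transfected Huh7 (NPC1 promoter→luciferase), 1500 cells/well in Opti-MEM + 10% FBS, 2 h settle, then compound 24 h at 37 °C. Luminescence after 10 min with Amplite reagent.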
Rab9 promoter act: qHTS Assay for Rab9 Promoter Activators; Huh7 Rab9 promoter-luciferase reporter, luminescence, 24 h; Potency, µM (top dose mostly 9.22 µM), without a hit: top-dose activation, negative = inhibition, usual class: activators; 2.8% of 320,000 active; also: % of control where 0% means no effect; nearly all actives have a fitted effect of over 60% in size
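Huh7 cells stably carrying a Rab9 promoter-luciferase reporter, 1500 cells per well in OP-MEM I with 10% FBS, treated with compound 24 hours at 37C. Luciferase activity read by luminescence after 10 minutes with Amplite reagent.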
SMN2 splice up: qHTS Assay for Enhancers of SMN2 Splice Variant Expression | HEK293 SMN2-luciferase splicing reporter, luminescence, 30-36 h | Potency, µM (top dose mostly 46.1 µM), for the others: at the top dose activity change, positive = activation, usual class: activators | 2.8% of 210,000 active | AID 1458, 2008; also: % of control where 0% means no effect; nearly all actives have a fitted effect of over 55% in size
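HEK293 cells carry an SMN2 minigene-luciferase reporter in which exon 7 inclusion puts luciferase in frame. Cells were seeded at 2000 cells/well, attached for 10-12 hours, then exposed to compounds for 30-36 hours at 37C before ONE-Glo luminescence.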
FLuc modulator: qHTS profiling assay for firefly luciferase inhibitor/activator using purifed enzyme and Km concentrations of substrates (counterscreen for miR-21 project); Luciferin 4-monooxygenase (Photinus pyralis), P08659; purified FLuc, Km substrates, luminescence inhibition; Potency, µM (top dose mostly 57.5 µM), for inactives: top-dose activity change, negative = inhibition, actives largely listed as inhibitors; 6.9% of 360,000 active;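 also: plate controls were vehicle for no effect and reference inhibitor for full effect; nearly all actives have a fitted effect of over 55% in size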
Target sequence (P08659 whole entry, looked up): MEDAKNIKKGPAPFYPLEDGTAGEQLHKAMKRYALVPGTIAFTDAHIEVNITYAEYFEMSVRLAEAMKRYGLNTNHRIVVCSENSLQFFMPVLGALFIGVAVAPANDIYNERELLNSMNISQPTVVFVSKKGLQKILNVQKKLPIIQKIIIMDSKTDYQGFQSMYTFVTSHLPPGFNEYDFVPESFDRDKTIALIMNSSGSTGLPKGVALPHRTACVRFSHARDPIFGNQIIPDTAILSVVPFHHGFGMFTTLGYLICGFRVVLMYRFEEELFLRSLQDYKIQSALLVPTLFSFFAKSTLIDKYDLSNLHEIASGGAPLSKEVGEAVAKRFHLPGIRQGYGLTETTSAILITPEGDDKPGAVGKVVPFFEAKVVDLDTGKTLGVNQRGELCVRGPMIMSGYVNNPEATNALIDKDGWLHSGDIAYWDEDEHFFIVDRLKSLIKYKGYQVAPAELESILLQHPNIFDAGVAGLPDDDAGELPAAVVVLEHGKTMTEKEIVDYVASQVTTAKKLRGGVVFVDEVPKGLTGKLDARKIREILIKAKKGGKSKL
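Biochemical qHTS of compounds, final roughly 60 µM downward over six points, against 10 nM purified firefly luciferase using Km concentrations of substrates (10 uM D-luciferin, 10 uM ATP) in Tris acetate pH 7.5 buffer; luminescence output.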
The depositor's hits bear a star; [ ] = another dose, or the depositor's remark. Calls follow the shape of the dose curve; as a rule, active = well fitted curve in the direction sought with a large enough effect; inconclusive = small, poorly fitted or top-dose-only effect, or another doubt; inactive = no such curve, though single readings can be large; an effect the other way counts as inactive or inconclusive. Potency is read from the fitted curve at half-maximal effect.

For CCN1C(=S)SC(=O)C1=C1C=C(C)N(Cc2ccco2)C(C)=C1 the results were ELG1 genotox 2.6µM*, NPC1 promoter act 1.4µM*, Rab9 promoter act 0.63µM*, SMN2 splice up inconclusive and FLuc modulator 3.4µM*.
Screening CC(C)(C)NC(=O)C(=O)N/N=C/c1ccc(Br)cc1 returned ELG1 genotox 8%, NPC1 promoter act 19%, Rab9 promoter act 7%, SMN2 splice up -3% and FLuc modulator inconclusive.
`COc1ccc(C)cc1S(=O)(=O)N(C)CC(=O)NCc1ccncc1` gave ELG1 genotox 1%, NPC1 promoter act 0%, Rab9 promoter act 1% and FLuc modulator -1%.
Screening COc1ccc(C(C(=O)NC2CCCCC2)N(C(=O)c2ccco2)c2ccccc2C(C)=O)cc1OC (configuration not stated) returned ELG1 genotox 3%, NPC1 promoter act 0%, Rab9 promoter act -1% and FLuc modulator 0%.
CC1=Nc2ccc3ccccc3c2C1(C)C was read as ELG1 genotox -1%, NPC1 promoter act -4%, Rab9 promoter act -2%, SMN2 splice up 4% and FLuc modulator -19%.
CC(C)CSc1ncnc2c1oc1nc3c(cc12)COC(C)(C)C3 was read as ELG1 genotox 13%, NPC1 promoter act 14%, Rab9 promoter act 14%, SMN2 splice up inconclusive and FLuc modulator inconclusive.
Screening O=C(COc1ccc2c(c1)OCO2)Nc1ccc2c(c1)oc1ccccc12 returned ELG1 genotox 5%, NPC1 promoter act 9%, Rab9 promoter act 12% and FLuc modulator -2%.
`Cc1cc(C)c2nc(N3CCN(C(=O)c4cccs4)CC3)sc2c1` gave ELG1 genotox 26%, NPC1 promoter act -1%, Rab9 promoter act 2% and FLuc modulator inconclusive.
Screening O=C(/C=C/c1ccccc1Cl)Nc1cccc(O)c1 returned ELG1 genotox inconclusive, NPC1 promoter act inconclusive, Rab9 promoter act inconclusive, SMN2 splice up inconclusive and FLuc modulator 1.1µM*.
`Cn1ncc(N=Cc2ccccc2)c1C(N)=O` gave ELG1 genotox 2%, NPC1 promoter act -1%, Rab9 promoter act 12% and FLuc modulator -1%.
Screening O=C(Nc1nccs1)c1ncc(Cl)c(Cl)c1Cl returned ELG1 genotox -14%, NPC1 promoter act 0%, Rab9 promoter act 5% and FLuc modulator 13µM*.
Screening Cc1ccccc1Nc1c(-c2ccsc2)nc2c(C)cccn12 returned SMN2 splice up 13µM* and FLuc modulator inconclusive.
Screening COc1ccccc1/C=N/NC(=O)c1cc2c(ccc3ccccc32)o1 returned ELG1 genotox -5%, NPC1 promoter act 1%, Rab9 promoter act 3% and FLuc modulator 19µM*.
Cc1ccc(/C=C(\C#N)C(=O)Nc2ccccn2)o1 was read as ELG1 genotox 5.2µM*, NPC1 promoter act inconclusive, Rab9 promoter act 2.5µM*, SMN2 splice up 18µM* and FLuc modulator 8.5µM*.
For CSc1nnc(NC(=O)c2ccc(S(=O)(=O)N(C)C)cc2)s1 the results were ELG1 genotox inconclusive, NPC1 promoter act 1.6µM*, Rab9 promoter act 0.56µM*, SMN2 splice up 13µM* and FLuc modulator 11µM*.
Cc1ccc(-c2noc(COc3ccccc3C)n2)cc1 was read as ELG1 genotox inconclusive, NPC1 promoter act 18%, Rab9 promoter act 23%, SMN2 splice up 19% and FLuc modulator 21µM*.
Screening Cc1ccc(NC(=O)c2cccc(NC(=O)N3CCSc4ncccc43)c2)cc1F returned FLuc modulator -2%.
For Cc1cc(Nc2ccccc2)n(-c2ccccc2)n1 the results were ELG1 genotox 13%, NPC1 promoter act -6%, Rab9 promoter act -1%, SMN2 splice up 3% and FLuc modulator 1%.
For C[C@H]1CN([C@@H](C)CO)C(=O)c2cccc(NC(=O)Nc3ccc(F)cc3)c2O[C@@H]1CN(C)Cc1ccc(C(=O)O)cc1 the results were ELG1 genotox 6%.
`CCC(=O)Oc1ccc(NC(=O)c2ccco2)cc1` gave ELG1 genotox 9%, NPC1 promoter act 2%, Rab9 promoter act 5%, SMN2 splice up 9% and FLuc modulator 12µM*.
For CCNC(=O)NC(=O)COC(=O)CCCSc1nc2ccccc2s1 the results were ELG1 genotox 3%, NPC1 promoter act -7%, Rab9 promoter act -8%, SMN2 splice up 1% and FLuc modulator 19µM*.
For Cc1cc(NC(C)c2ccccc2)n2ncc(-c3ccccc3)c2n1 (configuration not stated) the results were ELG1 genotox inconclusive, NPC1 promoter act 2.5µM*, Rab9 promoter act 4µM* and FLuc modulator 12µM*.
CCCCN(CC)CCNC(=O)CCC(=O)Nc1ccc2nc(N3CCN(C)CC3)cc(C)c2c1 was read as ELG1 genotox 6%, NPC1 promoter act 8%, Rab9 promoter act -3%, SMN2 splice up -11% and FLuc modulator -4%.
For Cc1ccccc1NC(=O)c1sc2nc3n(c(=O)c2c1C)N=C(c1ccccc1)CS3 the results were FLuc modulator -3%.
Cc1ccc(NC(=S)N/N=C/c2c(C)[nH]c3ccccc23)cc1 was read as ELG1 genotox 1%, NPC1 promoter act 0%, Rab9 promoter act -1%, SMN2 splice up -27% and FLuc modulator 19µM*.
For COC(=O)C1=C(C)NC(=O)/C1=C\c1cc(C)n(-c2ccccc2)c1C the results were ELG1 genotox 1%, NPC1 promoter act 20%, Rab9 promoter act inconclusive, SMN2 splice up 152% and FLuc modulator 11µM*.
COc1ccc(CN2C(=NC(=O)C3CCCO3)SC3CS(=O)(=O)CC32)cc1 (configuration not stated) was read as ELG1 genotox 3%, NPC1 promoter act 1%, Rab9 promoter act -2% and FLuc modulator 0%.
`C=CCn1c(=NC(=O)c2cccc(N3C(=O)CCC3=O)c2)sc2cccc(OC)c21` gave ELG1 genotox -8%, NPC1 promoter act 1%, Rab9 promoter act -3% and FLuc modulator inconclusive.
`CC(=O)Nc1ccc(S(=O)(=O)Oc2cccc(/C=C3\SC(N)=NC3=O)c2)cc1` gave ELG1 genotox 29%, NPC1 promoter act 0%, Rab9 promoter act 4%, SMN2 splice up 6% and FLuc modulator 1%.
For CC(C)Oc1cc(O)c2c(=O)c(-c3ccc(O)cc3)coc2c1 the results were ELG1 genotox 16µM*, NPC1 promoter act 0.89µM*, Rab9 promoter act 1.4µM*, SMN2 splice up 7.1µM* and FLuc modulator 5.4µM*.
CCN1C(=S)SC(=O)C1=C1C=C(C)OC(C)=C1 was read as ELG1 genotox 13%, NPC1 promoter act inconclusive, Rab9 promoter act inconclusive, SMN2 splice up 1% and FLuc modulator inconclusive.
